“And” between values parts separate entries of the source, which are not always exact repeats. Equal entries are not always repeated. Inconclusive results are not listed. Where a structure was tested more than once in an assay, its records may differ in their call. The source made the active and inactive calls. Rule for the calls: active = hit-call score of the fitted dose curve at least 0.9, where 1 is the maximum; inconclusive = response in the unintended direction; inactive = score below 0.9.
tested on: frog Estrogen Receptor (ER), gene 398734; assay: ATG_frER1_XSP2: Attagene TRANS-FACTORIAL Multi-Species (XSP2) HepG2 Assay for frog Estrogen Receptor (ER) (AID 2283821);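 note: hits raise reporter mRNA above DMSO baseline so potency means agonist or activator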
Procedure: ATG_XSP2_multi-species_TRANS is a cell-based, multiplexed assay created by modifying the existing Attagene TRANS-FACTORIAL system to include a panel of nuclear receptors from some or all the following species: human (Homo sapiens), mouse (Mus musculus), frog (Xenopus laevis), zebrafish (Danio rerio), chicken (Gallus gallus), and turtle (Chrysemys picta). The ECOTOX-FACTORIAL format uses HepG2, a human liver cell line, with measurements taken at 24 hours after chemical dosing in a 24-well plate. Xsp2 included 3 nM 6-alpha-fluorotestosterone and 1.5 nM norgestrel to stimulate the androgen receptor.ATG_frER1_XSP2 is one of 29 assay components measured or calculated from the ATG_XSP2_multi-species_TRANS assay. It is designed to make measurements of mRNA induction, a form of inducible reporter, as detected with fluorescence intensity signals by Reverse transcription polymerase chain reaction (RT-PCR) and Capillary electrophoresis technology.The assay endpoint ATG_frER1_XSP2 was analyzed in the positive analysis fitting direction relative to DMSO as the negative control and baseline of activity. Using a type of inducible reporter, measures of mRNA for gain-of-signal activity can be used to understand the reporter gene at the transcription factor-level as they relate to the gene ER. Furthermore, this assay endpoint can be referred to as a primary readout, because this assay has produced multiple assay endpoints where this one serves a reporter gene function. To generalize the intended target to other relatable targets, this assay endpoint is annotated to the nuclear receptor intended target family, where the subfamily is steroidal.
Human liver HepG2 cells are transiently transfected with multiple reporter transcription units (MRTUs) in 6-well plates using FuGene 6 reagent (Roche; 3 ml FuGene/1 mg DNA). The MRTU constructs are regulated by a cis-regulating element (promoter). […] A major difference between the CIS and TRANS system is that in CIS activities of endogenous TFs are measured, whereas the TRANS assay evaluates changes in activities of exogenous, chimeric NR-Gal4 proteins. […] At the end of 24 hour incubation, total RNA was isolated using TriZol reagent (Invitrogen). The isolated RNA is then reverse-transcribed using oligo(dT) primer and Mo-MLV reverse transcriptase (Invitrogen) with DNAse I (Ambion) treatment for 30 min. The one-tenth of the produced cDNA was amplified by PCR using Taq DNA polymerase (Invitrogen) and two reporter sequence-specific primers. The PCR products were fluorescently labeled by primer extension with 6-arboxyfluorescein (6-FAM) 5'-labeled reporter sequence-specific primer (2 min at 95 C, 20 s at 68 C and 10 min at 72 C) and these products were digested with 5U of HpaI (New England Biolabs) for 2h at 37 C. The fragments were purified using Qiaquick PCR columns (Qiagen), analyzed on an ABI 3130xL genetic analyzer (Applied Biosystems) with peak positions identified by using a set of X-rhodamine (ROX)-labeled MapMarker1000 molecular weight standards (BioVentures). The raw capillary electrophoresis data was processed using Attagraph software (Attagene).

Structure (SMILES)	AC50	outcome
c1cc2ccc3cccc4ccc(c1)c2c34	39.9 µM (active) and 19.8 µM (active)	–
CCC(=O)O[C@H]1CC[C@H]2[C@@H]3CCC4=CC(=O)CC[C@]4(C)[C@H]3CC[C@]12C	10.9 nM (active) and 4.11 nM (active)	–
CC(c1ccc(O)cc1)(c1ccc(O)cc1)c1ccc(O)cc1	–	inactive
CC(C)(O)C(=O)Nc1ccc([N+](=O)[O-])c(C(F)(F)F)c1	–	inactive
C[C@]12CCC(=O)C=C1CC[C@@H]1[C@@H]2CC[C@@]2(C)[C@H]1CC[C@]2(C)O	2.25 nM (active)	–
C[C@]12CCC(=O)C=C1CC[C@@H]1[C@@H]2CC[C@]2(C)C(=O)CC[C@@H]12	19.2 nM (active) and 24 nM (active)	–
Oc1ccc(C(c2ccc(O)cc2)(C(F)(F)F)C(F)(F)F)cc1	7870 nM (active)	inactive
Cc1cc(-c2ccc(N)c(C)c2)ccc1N	–	inactive
CC(C)(c1ccccc1)c1ccc(O)cc1	992 nM (active)	–
Clc1ccc(C(c2ccccc2Cl)C(Cl)(Cl)Cl)cc1 (stereo not drawn)	858 nM (active)	–
CCOC(=O)C(O)(c1ccc(Cl)cc1)c1ccc(Cl)cc1	–	inactive
ClC(Cl)=C(c1ccc(Cl)cc1)c1ccc(Cl)cc1	–	inactive
